Experimental data: PubChem BioAssay AID1159580 (chemical genetic matrix, 2015)
“And” between values parts separate entries of the source, which are not always exact repeats. Equal entries are not always repeated. In all, about 5,500 compounds went through this assay and about 2,000 (36%) were called active. About 18% were inconclusive and are not listed. Cut-off read from the data, not from the text of the source: active = normalized growth mostly below about 0.91 (no sharp cut-off); inconclusive = no clear call, values can overlap the other calls; inactive = mostly above about 0.92. Some of the results follow.

Test: chemical genetic growth profiling, strain panel (AID 1159580);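 note: tested at 20 µM; growth read once vehicle control cultures reached saturation at 30 °C; 1 = growth at the plate median or of vehicle wells; lower values mean less growth of the strain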
Conditions: S. cerevisiae deletion strains, growth OD

Measured: normalized growth

Cn1c(=O)c2[nH]c(C3CCCC3)nc2n(C)c1=O
inactive: locus YAL013W, strain DEP1, stronger effect = lower value 1.01 | locus YAL021C, strain ccr4, stronger effect = lower value 0.989 | locus YAL026C, strain drs2, stronger effect = lower value 0.997 | locus YAL030W, strain snc1, stronger effect = lower value 0.99 | locus YAL040C, strain CLN3, stronger effect = lower value 0.977 | locus YBL061C, strain skt5, stronger effect = lower value 0.996 | locus YBR009C, strain hhf1, stronger effect = lower value 0.99 | locus YBR021W, strain FUR4, stronger effect = lower value 1.02 | locus YBR023C, strain chs3, stronger effect = lower value 0.996 | locus YBR171W, strain sec66, stronger effect = lower value 1.01 | locus YBR229C, strain ROT2, stronger effect = lower value 1.01 | locus YBR231C, strain swc5, stronger effect = lower value 0.997 | locus YBR279W, strain paf1, stronger effect = lower value 0.992 | locus YCL011C, strain gbp2, stronger effect = lower value 0.999 | locus YCL016C, strain dcc1, stronger effect = lower value 0.992 | locus YCL029C, strain bik1, stronger effect = lower value 0.994 | locus YCL061C, strain MRC1 (second series), stronger effect = lower value 0.985 | locus YCL061C, strain MRC1, stronger effect = lower value 0.993 | locus YCL069W, strain vba3, stronger effect = lower value 0.992 | locus YCR088W, strain abp1, stronger effect = lower value 1 | locus YDL005C, strain med2, stronger effect = lower value 0.982 | locus YDL035C, strain GPR1, stronger effect = lower value 1.01 | locus YDL040C, strain nat1, stronger effect = lower value 0.998 | locus YDL074C, strain BRE1, stronger effect = lower value 1.03 | locus YDL101C, strain DUN1, stronger effect = lower value 1.02 | locus YDL134C, strain PPH21, stronger effect = lower value 1.01 | locus YDL185W, strain tfp1, stronger effect = lower value 1.01 | locus YDL192W, strain arf1, stronger effect = lower value 1 | locus YDR001C, strain nth1, stronger effect = lower value 1 | locus YDR069C, strain doa4, stronger effect = lower value 0.979 | locus YDR101C, strain arx1, stronger effect = lower value 0.985 | locus YDR137W, strain rgp1, stronger effect = lower value 1 | locus YDR150W, strain NUM1, stronger effect = lower value 1.02 and 0.999 | locus YDR159W, strain sac3, stronger effect = lower value 0.989 | locus YDR162C, strain NBP2, stronger effect = lower value 1.02 | locus YDR195W, strain ref2 0.944 | locus YDR297W, strain sur2, stronger effect = lower value 0.991 | locus YDR318W, strain mcm21, stronger effect = lower value 0.986 | locus YDR334W, strain swr1, stronger effect = lower value 0.997 | locus YDR335W, strain msn5, stronger effect = lower value 0.995 | locus YDR363W, strain ESC2, stronger effect = lower value 1.03 | locus YDR388W, stronger effect = lower value 0.995 | locus YDR392W, strain spt3, stronger effect = lower value 0.85 | locus YDR502C, strain sam2, stronger effect = lower value 1.01 | locus YEL003W, strain gim4, stronger effect = lower value 1 | locus YEL037C, strain rad23, stronger effect = lower value 1 | locus YEL061C, strain CIN8 (second series), stronger effect = lower value 1.01 | locus YEL061C, strain CIN8, stronger effect = lower value 1.01 | locus YER002W, strain NOP16, stronger effect = lower value 0.944 | locus YER015W, strain faa2, stronger effect = lower value 0.994 | locus YER016W, strain bim1, stronger effect = lower value 0.99 | locus YER110C, stronger effect = lower value 0.991 | locus YER111C, strain swi4, stronger effect = lower value 0.998 | locus YER155C, strain BEM2 (second series), stronger effect = lower value 0.961 | locus YER155C, strain BEM2, stronger effect = lower value 1.01 | locus YER167W, strain BCK2, stronger effect = lower value 1.01 | locus YFR010W, strain ubp6, stronger effect = lower value 1 | locus YGL078C, strain dbp3, stronger effect = lower value 1 | locus YGL086W, strain mad1, stronger effect = lower value 0.997 | locus YGL167C, strain pmr1, stronger effect = lower value 0.984 | locus YGL173C, strain kem1, stronger effect = lower value 0.997 | locus YGL227W, strain vid30, stronger effect = lower value 0.991 | locus YGL240W, strain doc1, stronger effect = lower value 0.981 | locus YGL248W, strain PDE1, stronger effect = lower value 1.02 | locus YGL253W, strain hxk2, stronger effect = lower value 1.01 | locus YGR078C, strain PAC10, stronger effect = lower value 1.01 | locus YGR135W, strain pre9, stronger effect = lower value 0.982 | locus YGR229C, strain SMI1, stronger effect = lower value 1.02 and 1.04 | locus YGR252W, strain gcn5, stronger effect = lower value 0.904 | locus YHR013C, strain ard1, stronger effect = lower value 0.953 | locus YHR027C, strain rpn1, stronger effect = lower value 0.991 | locus YHR030C, strain SLT2, stronger effect = lower value 1.01 and 0.978 | locus YHR079C, strain IRE1 (second series), stronger effect = lower value 0.994 | locus YHR079C, strain IRE1, stronger effect = lower value 0.991 | locus YHR094C, strain hxt1, stronger effect = lower value 1 | locus YHR129C, strain ARP1, stronger effect = lower value 1.01 | locus YHR142W, strain chs7, stronger effect = lower value 1 | locus YHR200W, strain rpn10, stronger effect = lower value 1.01 | locus YIL066C, strain RNR3, stronger effect = lower value 1 | locus YIL073C, strain SPO22, stronger effect = lower value 1 | locus YIL125W, strain kgd1, stronger effect = lower value 0.995 | locus YIR030C, strain dcg1, stronger effect = lower value 1 | locus YJL092W, strain hpr5, stronger effect = lower value 1.01 | locus YJL095W, strain BCK1 (second series), stronger effect = lower value 0.992 | locus YJL095W, strain BCK1, stronger effect = lower value 1 and 0.974 | locus YJL115W, strain asf1, stronger effect = lower value 0.987 | locus YJL129C, strain trk1, stronger effect = lower value 0.974 | locus YJL134W, strain LCB3, stronger effect = lower value 1.01 | locus YJL154C, strain vps35, stronger effect = lower value 0.995 | locus YJL164C, strain tpk1, stronger effect = lower value 0.987 | locus YJL166W, strain qcr8, stronger effect = lower value 0.984 | locus YJL168C, strain set2, stronger effect = lower value 1 | locus YJL187C, strain SWE1 (second series), stronger effect = lower value 1.01 | locus YJL187C, strain SWE1, stronger effect = lower value 0.99 | locus YJR043C, strain POL32, stronger effect = lower value 0.992 | locus YJR066W, strain TOR1, stronger effect = lower value 0.96
